{"source": "PubChem BioAssay (NCATS)", "key": {"[1]": {"assay": "Confirmatory screen GU Rhodamine qHTS for Zika virus inhibitors qHTS (AID 1347157); also: nearly all actives have a fitted effect of over 70% in size; also: potency is read from the fitted curve at half-maximal effect", "summary_of_the_method": "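Unlinked NS2B/NS3, 25 nM; Rhod110 peptide, 1.5 microM; compounds, up to 114 microM. Reaction run 15 min at RT in 10 mM Tris-HCl pH 8.0, 0.01% Tween 20; kinetic fluorescence change fitted with a 4-parameter Hill model.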"}, "[2]": {"assay": "Confirmatory screen NINDS Rhodamine qHTS for Zika virus inhibitors (AID 1347161); also: nearly all actives have a fitted effect of over 60% in size; also: potency is read from the fitted curve at half-maximal effect;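 as to activity change, negative = inhibition: purified Zika NS2B-NS3 protease with linked NS2B cofactor domain and Rhodamine110 peptide substrate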", "summary_of_the_method": "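Single-chain NS2B-NS3 protease, 25 nM, pH 8.0; compounds preincubated 15 min. Activity: Rhodamine110 release from 1.5 microM substrate over 15 min, room temperature, data fitted to 4-parameter Hill.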"}, "[3]": {"assay": "Tertiary RLuc qRT-PCR qHTS assay for Zika virus inhibitors (AID 1347169); also: top concentration of the series differs between compounds; nearly all actives have a fitted effect of over 55% in size", "summary_of_the_method": "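Vero cells (1,000 per well) plated overnight at 37 degrees C, treated with compound in DMSO, then infected with recombinant ZIKV-RLuc (Cambodian) at MOI 1-2 for 48-72 hrs. Live-cell Renilla luciferase substrate added; luminescence read after 1-1.5 hrs.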"}, "[4]": {"assay": "qHTS Assay for Lipid Storage Modulators (AID 1519; calls by dose curve)", "conditions": "Drosophila S3 cells, BODIPY lipid droplet/cell ratio, laser cytometry, cells loaded with oleic acid", "summary_of_the_method": "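Cells seeded at 5,000 per well were treated with compounds over a concentration series and loaded with oleic acid (400 uM, as added). Lipid droplet fluorescence (488 nm excitation, 500-530 nm channel) was read by laser-scanning cytometry and normalized to 20 uM Triacsin C.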"}, "[5]": {"assay": "ZIKV-mCherry secondary qHTS for Zika virus inhibitors (AID 1347158); also: top concentration of the series differs between compounds", "summary_of_the_method": "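After overnight seeding at 37 °C, Vero cells receive compound and then ZIKV-mCherry (MOI 1). Following 48-72 h infection, cells are fixed, counterstained with Hoechst, and imaged; percent infected cells is derived from an mCherry intensity cut-off of 450 RFU.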"}, "[6]": {"test_system": "Zika virus NS2B-NS3 protease (linked)", "assay": "384 well plate NINDS AMC confirmatory qHTS for Zika virus inhibitors (AID 1347163); also: nearly all actives have a fitted effect of over 50% in size; also: potency is read from the fitted curve at half-maximal effect;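 as to activity change, negative = inhibition: fluorescence of AMC released from Ac-VKTGKR-AMC peptide cleaved by the protease; top concentration of the series differs between compounds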", "summary_of_the_method": "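Linked protease 5/30/60 nM final; cpds up to 1 mM final, ~15 min preinc. Substrate Ac-VKTGKR-AMC 30 microM final. RT, dark, 25 min; FI ex 355/em 460; normalized to no-enzyme/no-inhibitor ctrls.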"}, "[7]": {"test_system": "Zika virus NS2B-NS3 protease (linked construct)", "assay": "384 well plate NINDS Rhodamine confirmatory qHTS for Zika virus inhibitors (AID 1347164); also: nearly all actives have a fitted effect of over 65% in size; also: potency is read from the fitted curve at half-maximal effect; as to activity change, negative = inhibition: top concentration of the series differs between compounds", "summary_of_the_method": "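Linked protease at a final 5 nM, 30 nM or 60 nM was preincubated ~15 min with compounds, then given 10 microM Ac-LKRR-Rhodamine 110. Fluorescence (ex 485/em 538 nm) after 25 min in the dark at room temperature.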"}, "[8]": {"assay": "HPAF-II 18hr Apoptosis Induction qHTS against the NCATS CANVASS Library (AID 1347360)", "summary_of_the_method": "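HPAF-II cells (500/well, DMEM + 10% FBS) were exposed to compounds for 18 hours at 37 degrees C. Caspase-3/7 activity was then read by Caspase-Glo 3/7 luminescence after 15 min at room temperature.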"}, "[9]": {"assay": "qHTS for Hypoxia signaling pathway (HIF-1) antagonists against the NCATS CANVASS Library (AID 1347374);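 also: HRE-bla ME-180 cells stimulated with cobalt chloride to stabilize HIF-1alpha; nearly all actives have a fitted effect of over 60% in size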", "summary_of_the_method": "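HRE-bla ME-180 cells (2,000/well, 0.5% dialyzed FBS) were pre-incubated 5 h, then given an 11-point compound series plus CoCl2 (60 uM solution as added) for 17 h at 37C. CCF4 β-lactamase read (ex 405, em 460/530 nm) after 2 h at RT.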"}, "[10]": {"assay": "qHTS for Antimalaria activity screened against the NCATS CANVASS Library (AID 1347380); also: nearly all actives have a fitted effect of over 40% in size; also: potency is read from the fitted curve at half-maximal effect;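 as to activity change, negative = inhibition: Plasmodium falciparum strain Dd2 asexual parasites grown in red blood cells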", "summary_of_the_method": "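Growth inhibition of asexual erythrocytic P. falciparum Dd2 was quantified by SYBR Green DNA staining. Cultures grew 72 h with compound (11-point series) in hypoxic gas at 37C; lysis and staining lasted 18 h.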"}, "[11]": {"assay": "qHTS for activators of Nrf2/ARE signaling pathway screened against the NCATS CANVASS Library (AID 1347391); also: nearly all actives have a fitted effect of over 60% in size", "summary_of_the_method": "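Cells carrying an ARE-driven beta-lactamase reporter (HepG2 background) are dosed for 16 h, then stained with CCF4. Cell viability in the same wells is measured by CellTiter-Glo luminescence.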"}, "[12]": {"assay": "G06 Cancer Cell Toxicity qHTS against the NCATS CANVASS Library (AID 1347368); also: nearly all actives have a fitted effect of over 60% in size; also: potency is read from the fitted curve at half-maximal effect", "summary_of_the_method": "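Cytotoxicity toward canine glioma G06 cells is scored from cellular ATP via luminescence after 72 hr compound exposure at 500 cells/well.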"}, "[13]": {"assay": "qHTS for inhibitors of ER calcium dysfunction: SERCaMP assay screened against the NCATS CANVASS Library (AID 1347393);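 also: lower secreted reporter signal means inhibitor of ER calcium depletion; nearly all actives have a fitted effect of over 40% in size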", "summary_of_the_method": "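qHTS in SH-SY5Y reporter cells: 16 h compound pretreatment, 4 h thapsigargin, then secreted Gaussia luciferase measured by luminescence.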"}, "[14]": {"assay": "Redox Reaction Profiling qHTS: Assay Interference Panel against the NCATS CANVASS Library (AID 1347401); also: potency is read from the fitted curve at half-maximal effect", "summary_of_the_method": "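Resazurin (5 uM) conversion to resorufin measured with 200 uM DTT in 50 mM HEPES pH 7.3, 50 mM NaCl. Compounds tested in 11-point qHTS series. Fluorescence (ex 525/em 598 nm) read before and after 15 min dark incubation.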"}, "[15]": {"assay": "HEK-293 Cancer Cell Toxicity qHTS against the NCATS CANVASS Library (AID 1347355); also: nearly all actives have a fitted effect of over 65% in size", "summary_of_the_method": "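qHTS cytotoxicity: compounds tested in 11 concentrations on 1000 seeded cells per well over 72 h; bortezomib served as control; signal from CellTiter-Glo luminescence.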"}, "[16]": {"assay": "SDT Cancer Cell Toxicity qHTS against the NCATS CANVASS Library (AID 1347365)", "summary_of_the_method": "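Dispense 500 SDT cells per well; pin-transfer compounds; incubate 72 hr at 37C, 5% CO2, 95% RH; add CellTiterGlo and read luminescence.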"}}, "note": "Results filed as inconclusive are left out. A call without a number means that no potency is given here. Calls of active or inactive are those of the source. Unless noted, calls follow the shape of the dose curve; as a rule, active = well fitted curve in the direction sought with a large enough effect; inconclusive = small, poorly fitted or top-dose-only effect, or another doubt; inactive = no such curve, though single readings can be large; an effect the other way counts as inactive or inconclusive.", "data": [{"molecule": "CCOC(=O)c1c(-c2ccccc2)csc1NC(=O)c1cc(-c2ccc(Cl)cc2)on1", "values": [{"measurement": "Potency", "setting": "[1]", "result": "inactive"}, {"measurement": "Potency", "setting": "[2]", "result": "inactive"}, {"measurement": "Potency", "setting": "[3]", "result": "inactive"}]}, {"molecule": "O=C(OC1Cc2c(O)cc(O)cc2OC1c1cc(O)c(O)c(O)c1-c1c(C2Oc3cc(O)cc(O)c3CC2OC(=O)c2cc(O)c(O)c(O)c2)cc(O)c(O)c1O)c1cc(O)c(O)c(O)c1", "note": "(configuration not stated)", "values": [{"measurement": "activity change, negative = inhibition", "setting": "[4]; at 57.5 µM (top of the series)", "result": "6.84% (inactive)"}, {"measurement": "max response", "setting": "[4]; measured here: cell count channel max response", "result": 16.9, "unit": "%"}, {"measurement": "max response", "setting": "[4]; measured here: lipid channel max response", "result": 25.4, "unit": "%"}, {"measurement": "Potency", "setting": "[5]", "result": "inactive"}, {"measurement": "Potency", "setting": "[6]", "result": "20 µM (active)"}, {"measurement": "Potency", "setting": "[7]", "result": "inactive"}]}, {"molecule": "O=C(OCc1cc(=O)n2nc(C3CC3)sc2n1)c1ccc(NC(=O)c2ccccc2F)cc1", "values": [{"measurement": "Potency", "setting": "[5]", "result": "inactive"}, {"measurement": "Potency", "setting": "[6]", "result": "inactive"}, {"measurement": "Potency", "setting": "[3]", "result": "inactive"}]}, {"molecule": "O=C(OCc1cc(=O)n2nc(C3CC3)sc2n1)c1ccc(NC(=O)c2ccccc2Cl)cc1", "values": [{"measurement": "Potency", "setting": "[1]", "result": "50.1 µM (active)"}, {"measurement": "Potency", "setting": "[6]", "result": "inactive"}, {"measurement": "Potency", "setting": "[3]", "result": "inactive"}]}, {"molecule": "O=C(O)c1nc2cc(Cl)c(Cl)cc2[nH]c1=O", "values": [{"measurement": "Potency", "setting": "[1]", "result": "inactive"}, {"measurement": "Potency", "setting": "[2]", "result": "inactive"}, {"measurement": "Potency", "setting": "[3]", "result": "inactive"}]}, {"molecule": "CCS(=O)(=O)c1cccc(C(=O)Nc2ccc(-c3nc4ccccc4s3)c(O)c2)c1", "values": [{"measurement": "Potency", "setting": "[1]", "result": "25.1 µM (active)"}, {"measurement": "Potency", "setting": "[6]", "result": "inactive"}, {"measurement": "Potency", "setting": "[7]", "result": "14.1 µM (active)"}, {"measurement": "Potency", "setting": "[3]", "result": "inactive"}]}, {"molecule": "CCOC(=O)c1ccc(N2C(=O)c3n[nH]c(-c4cccs4)c3C2c2ccc(C(C)(C)C)cc2)cc1", "note": "(configuration not stated)", "values": [{"measurement": "Potency", "setting": "[1]", "result": "20 µM (active)"}, {"measurement": "Potency", "setting": "[2]", "result": "15.8 µM (active)"}, {"measurement": "Potency", "setting": "[6]", "result": "inactive"}]}, {"molecule": "O=C(Nc1cccc(C(=O)OCc2cc(=O)n3c4c(sc3n2)CCCC4)c1)c1cccc(Cl)c1", "values": [{"measurement": "Potency", "setting": "[1]", "result": "inactive"}, {"measurement": "Potency", "setting": "[3]", "result": "inactive"}]}, {"molecule": "O=C(Nc1ccccc1C(=O)OCc1cc(=O)n2c3c(sc2n1)CCCC3)c1cccc(Cl)c1", "values": [{"measurement": "Potency", "setting": "[1]", "result": "inactive"}, {"measurement": "Potency", "setting": "[3]", "result": "inactive"}]}, {"molecule": "O=C(Nc1ccc(C(=O)OCc2cc(=O)n3nc(C4CC4)sc3n2)cc1)c1ccccc1", "values": [{"measurement": "Potency", "setting": "[1]", "result": "inactive"}, {"measurement": "Potency", "setting": "[3]", "result": "inactive"}]}, {"molecule": "C=C[C@@]1(C)CC[C@@H]([C@H](C)C(=O)/C=C/C(C)C)O1", "values": [{"measurement": "Potency", "setting": "[8]", "result": "inactive"}, {"measurement": "Potency", "setting": "[9]", "result": "inactive"}, {"measurement": "Potency", "setting": "[10]", "result": "inactive"}, {"measurement": "Potency", "setting": "[11]", "result": "inactive"}]}, {"molecule": "O=c1cc(-c2ccc(O)cc2)oc2c([C@@H]3OC(CO)[C@H](O)[C@@H](O)[C@H]3O)c(O)cc(O)c12", "note": "(some centres not stated)", "values": [{"measurement": "Potency", "setting": "[8]", "result": "inactive"}, {"measurement": "Potency", "setting": "[12]", "result": "inactive"}, {"measurement": "Potency", "setting": "[9]", "result": "inactive"}, {"measurement": "Potency", "setting": "[10]", "result": "0.0013 µM (active)"}, {"measurement": "Potency", "setting": "[11]", "result": "inactive"}, {"measurement": "Potency", "setting": "[13]", "result": "inactive"}]}, {"molecule": "COc1ccc(CCCc2cc(O)c(OC)c(O)c2)c(O)c1O", "values": [{"measurement": "Potency", "setting": "[8]", "result": "inactive"}, {"measurement": "Potency", "setting": "[12]", "result": "0.0148 µM (active)"}, {"measurement": "Potency", "setting": "[14]", "result": "21.5 µM (active)"}]}, {"molecule": "C[C@@]12CCC[C@@](C)(C(=O)O)[C@H]1C[C@@H](O)[C@]13C[C@H]4C[C@H](O[C@@]4(C)C1)[C@@H]23", "values": [{"measurement": "Potency", "setting": "[15]", "result": "inactive"}, {"measurement": "Potency", "setting": "[16]", "result": "inactive"}, {"measurement": "Potency", "setting": "[12]", "result": "inactive"}, {"measurement": "Potency", "setting": "[10]", "result": "inactive"}, {"measurement": "Potency", "setting": "[11]", "result": "inactive"}, {"measurement": "Potency", "setting": "[13]", "result": "inactive"}]}, {"molecule": "C=C1C[C@@]23C=CC(=O)[C@@](C)(CCC(=O)Nc4c(OC5O[C@H](CO)[C@@H](O)[C@H](O)[C@H]5O)ccc(C(=O)O)c4O)C2C[C@@H]1CC3", "note": "(some centres not stated)", "values": [{"measurement": "Potency", "setting": "[8]", "result": "inactive"}, {"measurement": "Potency", "setting": "[16]", "result": "inactive"}, {"measurement": "Potency", "setting": "[12]", "result": "inactive"}, {"measurement": "Potency", "setting": "[9]", "result": "inactive"}, {"measurement": "Potency", "setting": "[10]", "result": "inactive"}, {"measurement": "Potency", "setting": "[11]", "result": "inactive"}, {"measurement": "Potency", "setting": "[13]", "result": "inactive"}]}]}
